The values below come from PubChem BioAssay AID686979 (National Center for Advancing Translational Sciences (NCATS), 2013).

In all, about 420,000 compounds went through this assay and about 50,000 (12%) were called active. A call without a number means that no potency is given here. About 26% were inconclusive and are not listed. The sample holds actives, similar compounds and a random draw of the others, so the mix is not that of the screen. Calls come from the whole dose curve; as a rule, active = well fitted inhibition curve with a large enough effect; inconclusive = small, poorly fitted or top-dose-only effect; inactive = flat fitted curve, though single readings scatter.
Potency is the fitted concentration of half-maximal effect.

The test is described as follows: qHTS for Inhibitors of human tyrosyl-DNA phosphodiesterase 1 (TDP1): qHTS in cells in presence of CPT. Note: nearly all actives have a fitted effect of over 55% in size. The conditions noted are these: chicken DT40 Tdp1-/-;hTDP1 cells + 20 nM CPT, ATP luminescence, 48 h; series mostly up to 46.2 µM. In a few lines: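 Chicken DT40 Tdp1-/- cells complemented with human TDP1, 400 cells/well, exposed to compounds plus 20 nM camptothecin for at least 48 h at 37 C; viability read as ATP content by CellTiter-Glo luminescence.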
On the technique in general: qHTS replaces the single test concentration by a dilution series.
As to `Cc1ccc(NC(=O)c2oc3ccccc3c2C)c([N+](=O)[O-])c1`, the Potency result was “inactive”.

Turning to `Clc1ccc2nc(CSc3ccccc3)cn2c1`, the Potency result is “inactive”.

`CN(CC(=O)NCCc1ccc(S(N)(=O)=O)cc1)CC(=O)Nc1ccc(Cl)cc1`: the Potency entry is “inactive”.

Take `Clc1ccc(C[n+]2cc(-c3ccc(Cl)cc3)n3c2CCC3)cc1`: the Potency is 4.61 µM (active).

`O=C(NCCc1ccccc1)c1c[nH]c2ccc(F)cc2c1=O`: the Potency entry is “inactive”.

In the case of `CC1CC(C)CN(S(=O)(=O)c2cccc(C(=O)N3C(=O)c4cccc(N)c4C3=O)c2)C1` (stereo not drawn), the Potency entry was “inactive”.

As to `Cc1cccc(N2CCN(C(=O)c3cc4c(=O)[nH]c5ccccc5c4n3C)CC2)c1C`, the Potency was 18.4 µM (active).

Regarding `COc1cc(NC(=O)COc2ccccc2Cl)ccc1NC(=O)C(C)C`, the Potency result is “inactive”.

For `Cc1noc(C)c1NC(=O)Nc1cccc2c1O[C@H](CN(C)C(=O)Nc1ccccc1)[C@@H](C)CN([C@H](C)CO)C2=O`, the Potency result was “inactive”.

Regarding `COc1cc(C2/C(=C(\O)c3ccc4c(c3)CC(C)O4)C(=O)C(=O)N2Cc2ccco2)ccc1O` (stereo not drawn), the Potency entry is “inactive”.

As to `OCC1(Cc2ccccc2C(F)(F)F)CCN(Cc2ccncc2)CC1`, the Potency entry was “inactive”.

As to `CC(C)c1cc(C(=O)O)n[nH]1`, the Potency result is “inactive”.

Turning to `COc1ccc(Nc2cc(Cl)ccc2C(=O)O)cn1`, the Potency entry was “inactive”.

For the compound `Cc1ccccc1Nc1nn2c(=O)c3ccc(C(=O)NCCc4ccc(Cl)cc4)cc3nc2s1`, the Potency is 5.8 µM (active).

For `CC(=O)c1nc2ccccc2n1Cc1ccccc1`, the Potency entry is “inactive”.

Regarding `Cc1cc(OCc2cc(C(=O)NCc3cc(C(C)C)no3)no2)cc(C)c1Cl`, the Potency entry was “inactive”.

Consider `Cc1[nH]n(-c2ccccc2)c(=O)c1N=Nc1ccccc1C(=O)N1CCCCC1`, for which the Potency result is “inactive”.

Consider `COc1ccc(C(=O)N/N=c2\oc3ccccc3cc2C(N)=O)cc1`, for which the Potency result was “inactive”.

Turning to `CCC(=O)N1CCCc2ccccc21`, the Potency entry is “inactive”.

As to `N#CCC(=O)N/N=C/c1cn(Cc2ccc3ccccc3c2)c2ccccc12`, the Potency was 5.8 µM (active).

In the case of `Clc1ccccc1CSc1nncn2c1cc1occc12`, the Potency result was “inactive”.

Consider `CN(CC(=O)Nc1ccc(OC(F)(F)F)cc1)C(=O)C1CCC1`, for which the Potency result was “inactive”.

With `COC(=O)C1=CN(Cc2ccc(OC)c(OC)c2)C=C(C(=O)OC)C1c1cccs1`, the Potency entry is “inactive”.

Take `O=C(Nc1ccccc1)c1ccco1`: the Potency entry was “inactive”.

Consider `CCN(CC)CCCNC(=O)Cn1cnc2sc(C)c(S(=O)(=O)N3CCN(c4ncccn4)CC3)c2c1=O`, for which the Potency result is “inactive”.

As for `CCCc1c(C(=O)Nc2ccc(F)cc2)cnn1-c1ccccc1`, the Potency is 14.6 µM (active).

Take `COc1ccc(CCNC(=O)c2ccc(CS(=O)(=O)c3ccc(Br)cc3)o2)cc1OC`: the Potency was 20.6 µM (active).

As for `CC1CCN(S(=O)(=O)c2ccc3c(c2)n(C)c(=O)n3C)CC1`, the Potency result is “inactive”.
